DT40 TDP1 CPT = growth inhibition of DT40 Tdp1-/-;hTDP1 cells with camptothecin (screen for TDP1 inhibitors). chicken DT40 Tdp1-/-;hTDP1 cells + 20 nM CPT, ATP luminescence, 48 h. Potency, µM (highest dose often 46.2 µM), hits mostly inhibitors. hit rate 12% among 420,000; also: nearly all actives have a fitted effect of over 55% in size
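Chicken DT40 Tdp1-/- cells stably complemented with human TDP1 were seeded at 400 cells/well in medium containing 20 nM camptothecin, exposed to pin-transferred compounds, and grown at 37 °C for at least 48 hr. Viability was read as ATP luminescence.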
KB-3-1 tox = KB-3-1 parental cell cytotoxicity | KB-3-1 viability, CellTiter-Glo ATP luminescence, 72 h | Potency, µM (top dose mostly 46.1 µM), usual class: cytotoxic | hit rate 1.4% among 400,000 | AID 1347075; also: nearly all actives have a fitted effect of over 60% in size
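72 h, 37 °C compound treatment of KB-3-1 parental cells; CellTiter-Glo added, 10 min, luminescence read. Data corrected against DMSO-only plates and normalized before curve fitting.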
HT1080-NT tox = kills 2HG-producing HT-1080-NT fibrosarcoma cells; HT-1080-NT fibrosarcoma viability, CellTiter-Glo ATP luminescence, 48 h; Potency, µM (highest dose often 46.1 µM), most hits filed as cytotoxic; hit rate 1.6% among 360,000; AID 686970;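 also: NT is the 2HG producing partner of a matched IDH1 knockdown line; nearly all actives have a fitted effect of over 55% in size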
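Compounds were tested in concentration-response format on HT-1080-NT cells for 48 hours at 37 degrees C. Cell viability came from CellTiter-Glo luminescence; curves were classified by r2, response magnitude and activity.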
KB-V1 cytotox = kills drug-selected multidrug resistant KB-V1 cells; KB-V1 MDR cells viability, CellTiter-Glo, 72 h; Potency, µM (series often up to 46.1 µM), actives largely listed as cytotoxic; hit rate 3.4% among 400,000; AID 1347076; also: nearly all actives have a fitted effect of over 60% in size
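Readout: CellTiter-Glo luminescence, 10 min after addition. Cells: KB-V1 MDR subline, 72 h at 37 degrees C with compound. Analysis: corrected, normalized data fitted to concentration-effect curves.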
HT1080 IDH1KD tx = HT-1080 IDH1 knockdown cell toxicity (counter line) | HT-1080 IDH1 knockdown viability, ATP luminescence, 48 h | AID 686971 | hit rate 2% among 360,000 | Potency, µM (series often up to 46.1 µM), most hits filed as cytotoxic
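Cytotoxicity counter-line: IDH1KD HT-1080, 48 h, CellTiter-Glo. Curves classed by r2, magnitude and activity.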
DT40 TDP1 no CPT = qHTS for Inhibitors of human tyrosyl-DNA phosphodiesterase 1 (TDP1): qHTS in cells in absence of CPT | DT40 Tdp1-/- hTDP1 cells, no CPT, ATP luminescence, 48 h | Potency, µM (highest dose often 46.2 µM), most hits filed as inhibitors | hit rate 15% among 420,000 | AID 686978, 2013; also: nearly all actives have a fitted effect of over 55% in size
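Growth kinetics read by CellTiter-Glo luminescence after ≥48 hr at 37 °C. Cells: DT40 Tdp1-/- stably carrying human TDP1, 400 per well, compound exposure in the absence of CPT (DMSO vehicle).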
Large screens that a line does not name were inactive. Hits are enriched below; roughly 19% of the tested compounds scored in any of these assays. Calls follow the shape of the dose curve; as a rule, active = well fitted curve in the direction sought with a large enough effect; inconclusive = small, poorly fitted or top-dose-only effect, or another doubt; inactive = no such curve, though single readings can be large; an effect the other way counts as inactive or inconclusive.

CCc1nnc(NC(=O)c2ccc(S(=O)(=O)N(C)c3ccccc3)cc2)o1	DT40 TDP1 CPT 11.6µM, KB-3-1 tox inconclusive, HT1080 IDH1KD tx inconclusive, DT40 TDP1 no CPT 4.61µM
CCc1ccccc1NS(=O)(=O)c1cc(Br)cc2c1N(C(=O)C1CC1)CC2	DT40 TDP1 CPT 16.4µM, DT40 TDP1 no CPT 18.4µM (no result: HT1080-NT tox, HT1080 IDH1KD tx)
COc1ccc(-c2n[nH]c(C)c2-c2cc(OC)ccc2O)cc1	DT40 TDP1 CPT inconclusive, DT40 TDP1 no CPT inconclusive
COc1cc(=O)n2c(c1C(=O)NCc1ccco1)CCN(Cc1ccc3ccccc3c1)CC2	none (no result: KB-3-1 tox, HT1080-NT tox, KB-V1 cytotox, HT1080 IDH1KD tx)
Cc1ccc2nc(Cl)c3cc(C(=O)N(CCN(C)C)Cc4ccco4)sc3c2c1	KB-3-1 tox inconclusive, HT1080-NT tox inconclusive, KB-V1 cytotox inconclusive, HT1080 IDH1KD tx 23.1µM, DT40 TDP1 no CPT inconclusive
Cc1nc2cc(NS(=O)(=O)c3cccc4cccnc34)ccc2s1	DT40 TDP1 CPT 16µM, KB-3-1 tox inconclusive, KB-V1 cytotox inconclusive, DT40 TDP1 no CPT 9.2µM
Cc1ccc(NC(=O)c2cnc(N3CCCCC3)c3ccccc23)c(C)c1	DT40 TDP1 CPT inconclusive (no result: HT1080-NT tox, HT1080 IDH1KD tx)
O=[N+]([O-])c1ccccc1S(=O)(=O)NCCC1=CCCCC1	DT40 TDP1 CPT 18.4µM, KB-V1 cytotox 14.6µM, DT40 TDP1 no CPT 20.6µM
CCOC(=O)N1CCN(C2CC(=O)N(c3ccc(F)cc3)C2=O)CC1 (configuration not stated)	none
Cc1cc(OCc2cc(C(=O)N3CCCCCC3)no2)cc(C)c1Cl	DT40 TDP1 CPT 15µM, DT40 TDP1 no CPT inconclusive
N#Cc1ccc(-c2nc3c4ccccc4ccn3c2CC2CCCCC2)cc1	none
CCN(CC)c1ccc2cc(C(N)=O)c(=O)oc2c1	none
Cc1cc(C)c(Cn2c(C)c(CNCc3ccccc3C)c(C(=O)O)c2C)c(C)c1	DT40 TDP1 CPT inconclusive, DT40 TDP1 no CPT inconclusive (no result: HT1080-NT tox, HT1080 IDH1KD tx)
O=c1[nH]c(Cc2ccccc2)nc2c1oc1ccccc12	DT40 TDP1 CPT 6.51µM, DT40 TDP1 no CPT inconclusive
COc1ccc(-c2nc3cnc(N4CCOCC4)nc3n(C[C@H]3CCCO3)c2=O)cc1	none (no result: KB-3-1 tox, HT1080-NT tox, KB-V1 cytotox, HT1080 IDH1KD tx)
Cc1ccc(C)c(NC(=O)CN(C)S(=O)(=O)c2ccc3c(c2)CCC(=O)N3)c1	none (no result: HT1080-NT tox, HT1080 IDH1KD tx)
CC(=O)c1cccc(OCC(=O)NC2CCCCCC2)c1	none
O=P(O)(O)C(O)(Cc1cccnc1)P(=O)(O)O	none (no result: KB-3-1 tox, HT1080-NT tox, KB-V1 cytotox, HT1080 IDH1KD tx)
COCC(=O)N1CCC(Oc2ccc(C(=O)N(C)Cc3nccs3)cc2)CC1	KB-V1 cytotox inconclusive
Cc1ccc2nc(SCc3nc(-c4ccccc4C)no3)[nH]c2c1	DT40 TDP1 CPT 18.4µM, KB-V1 cytotox inconclusive, DT40 TDP1 no CPT 13µM (no result: HT1080-NT tox, HT1080 IDH1KD tx)
CCN(CC)c1ccc(/C=N/Nc2nn[nH]n2)cc1	DT40 TDP1 CPT inconclusive, DT40 TDP1 no CPT 12µM
COC(=O)C[C@@H]1C=C[C@@H](NC(=O)C2CCC2)[C@@H](CO)O1	none
O=C(CN(C(=O)CNC(=O)c1cccs1)c1ccccc1F)NC1CCCC1	none
Nc1cc(=O)nc(SCC(=O)Nc2ccc(F)cc2)n1-c1ccc(Cl)cc1	none (no result: HT1080-NT tox, HT1080 IDH1KD tx)
CCCCn1c(-c2ccco2)nc2ccccc2c1=O	DT40 TDP1 CPT inconclusive, DT40 TDP1 no CPT 16µM
Cc1ccc(CN2CCC(Oc3cccc(C(=O)N(C)CCN(C)C)c3)CC2)cc1C	DT40 TDP1 CPT inconclusive, HT1080-NT tox inconclusive, HT1080 IDH1KD tx 21µM, DT40 TDP1 no CPT inconclusive
CCOC(=O)CSc1nc(-c2ccccn2)ncc1OC	DT40 TDP1 CPT 8.2µM, KB-V1 cytotox inconclusive, DT40 TDP1 no CPT 4.6µM
c1ccc(-c2nnc(-c3ccco3)o2)cc1	none
CC1(c2ccccc2)NC(=O)N(CC(=O)Nc2ccccc2C(=O)N2CCCCC2)C1=O (configuration not stated)	none
CCN(C(=O)COC(=O)c1ccc(OCc2c(C)noc2C)cc1)c1ccccc1	DT40 TDP1 CPT inconclusive, DT40 TDP1 no CPT 13µM
CCOC(=O)c1nnn(CC(=O)N2N=C(c3cc(C)ccc3C)CC2c2ccc(OC)cc2)c1C(=O)OCC (configuration not stated)	DT40 TDP1 CPT 29.1µM, KB-V1 cytotox inconclusive, DT40 TDP1 no CPT 14.6µM
Cc1nc(N2CCCCC2)[nH]c(=O)c1CN(C)N=O	DT40 TDP1 no CPT inconclusive
O=C1OCCN1c1c(-c2ccccc2)c(N2CCOCC2)nc2ccccc12	DT40 TDP1 CPT 11.6µM, DT40 TDP1 no CPT 14.6µM
CCc1ccccc1NC(=O)c1cnc(N2CCCCC2)c2ccccc12	DT40 TDP1 CPT 18µM, DT40 TDP1 no CPT inconclusive (no result: HT1080-NT tox, HT1080 IDH1KD tx)

Screening data from PubChem BioAssay.
